Results from PubChem BioAssay (NCI).
This is part of a sample that, as a whole, favours compounds with a hit. Of some 83,000 tested, about 20% had one in any assay.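 A percent growth of 40 corresponds to 60% growth inhibition; 0 means no net growth; -100 means all cells died. Active threshold: below 10.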 Unmarked numbers belong to inactive results. The source made the active and inactive calls.

How the values were obtained:
Experiment in all cases: NCI-60 one-dose screen, 48 h (100 = growth as untreated, 0 = no growth, -100 = all killed)
Conditions in all cases: 10 µM unless noted
[1] = tested on: HCT-15 colon
[2] = tested on: HT29 colon
[3] = tested on: SNB-75 CNS
[4] = tested on: U251 CNS
[5] = tested on: PC-3 prostate
[6] = tested on: SK-MEL-5 melanoma
[7] = tested on: UACC-62 melanoma
[8] = tested on: LOX IMVI melanoma
[9] = tested on: SK-MEL-28 melanoma
[10] = tested on: SNB-19 CNS

Compound: CCOC(=O)C(C)C(C)(O)c1ccccc1 (stereo unspecified)
- growth [1]: 108%
- growth [2]: 106%
- growth [3]: 87.5%
- growth [4]: 107%
- growth [5]: 99.9%
- growth [6]: 102%
- growth [7]: 97.4%
- growth [8]: 93.8%
- growth [9]: 101%

Compound: CCC(C)(CC)c1ccc(O)c(C)c1
- growth [1]: 101%
- growth [2]: 104%
- growth [3]: 86.2%
- growth [4]: 97.7%
- growth [5]: 98.9%
- growth [6]: 104%
- growth [8]: 97%
- growth [9]: 110%

Compound: COc1cccc(-c2cc(-c3cc4ccccc4oc3=O)nc(N)n2)c1
- growth [1]: 107%
- growth [2]: 117%
- growth [10]: 106%
- growth [4]: 110%
- growth [5]: 89.3%
- growth [6]: 95%
- growth [7]: 104%
- growth [8]: 95.4%
- growth [9]: 91.7%

Compound: CCCCCCNc1nc(N2CCOCC2)c2[nH]c(NCCCCCC)nc2n1
- growth [1]: -74.6% (active)
- growth [3]: -95.1% (active)
- growth [10]: -92.7% (active)
- growth [4]: -93.4% (active)
- growth [5]: -21.2% (active)
- growth [6]: -90.6% (active)
- growth [7]: -97.4% (active)
- growth [8]: -100% (active)
- growth [9]: -94.4% (active)

Compound: Cc1cc2cn3c4ccc(O)cc4[nH]c(=O)c3c2cc1C
- growth [1]: 3.8% (active)
- growth [2]: -67.6% (active)
- growth [10]: 40.7%
- growth [4]: -44.1% (active)
- growth [5]: 37.5%
- growth [6]: -31.5% (active)
- growth [7]: 49%
- growth [8]: 4.61% (active)
- growth [9]: -14.3% (active)

Compound: OCCN1CCCN(CCCN2c3ccccc3Sc3ccc(C(F)(F)F)cc32)CC1
- growth [1]: 61.6%
- growth [2]: 8.24% (active)
- growth [3]: 50.4%
- growth [4]: 33.6%
- growth [5]: 57.2%
- growth [6]: 36.3%
- growth [8]: 49%
- growth [9]: 30.7%

Compound: CCCC(=O)Nc1ccccc1C(=O)O
- growth [2]: 96.6%
- growth [3]: 89.4%
- growth [10]: 106%
- growth [4]: 89.7%
- growth [5]: 103%
- growth [6]: 99%
- growth [7]: 105%
- growth [8]: 92.5%
- growth [9]: 107%

Compound: COc1ccc2sc(-n3nc4nc5n(c(=O)c4c3N)-c3ccccc3Sc3ccccc3-5)nc2c1
- growth [2]: 73.6%
- growth [3]: 73.8%
- growth [10]: 79.7%
- growth [4]: 82.2%
- growth [5]: 48.7%
- growth [6]: 41.1%
- growth [7]: 64.1%
- growth [8]: 79.8%
- growth [9]: 92.6%

Compound: NC(=O)CC(NC(=O)COc1ccc(Cl)cc1Cl)C(=O)O (stereo unspecified)
- growth [2]: 107%
- growth [3]: 102%
- growth [10]: 103%
- growth [4]: 101%
- growth [5]: 94.2%
- growth [6]: 98.8%
- growth [7]: 98.6%
- growth [8]: 97.1%
- growth [9]: 109%

Compound: O=[N+]([O-])c1ccc(-c2ncc(-c3ccc(O)cc3O)[nH]2)cc1
- growth [2]: 123%
- growth [3]: 103%
- growth [10]: 93.3%
- growth [4]: 103%
- growth [5]: 98%
- growth [6]: 109%
- growth [7]: 95.3%
- growth [8]: 103%
- growth [9]: 108%

Compound: O=C(Nc1ccc(Cl)cn1)C1(c2ccccc2)CCCCC1
- growth [2]: 85.6%
- growth [3]: 106%
- growth [10]: 106%
- growth [4]: 97.5%
- growth [5]: 104%
- growth [6]: 91.6%
- growth [7]: 94.4%
- growth [8]: 101%
- growth [9]: 105%

Compound: COc1ccc2cn3c4ccc(O)cc4[nH]c(=O)c3c2c1
- growth [2]: -89.2% (active)
- growth [10]: 19.7%
- growth [4]: 5% (active)
- growth [6]: 10.9%
- growth [7]: 34.9%
- growth [8]: 24.4%
- growth [9]: 24.8%

Compound: O=C(C(=O)N1CCOCC1)c1ccc(O[C@H]2O[C@H](CO)[C@@H](O)[C@H](O)[C@@H]2O)cc1
- growth [2]: 93.4%
- growth [3]: 100%
- growth [10]: 109%
- growth [4]: 104%
- growth [5]: 88.8%
- growth [6]: 97.4%
- growth [7]: 97.1%
- growth [8]: 102%
- growth [9]: 117%

Compound: COc1cc(Cn2ccc3c2-c2oncc2CC3)cc(OC)c1
- growth [2]: 14.9%
- growth [3]: -16% (active)
- growth [10]: 43.7%
- growth [4]: 42.4%
- growth [5]: 57.9%
- growth [6]: 13.9%
- growth [7]: 38.3%
- growth [8]: 40.1%
- growth [9]: 48.9%

Compound: C=CCC(CCC(CC=C)C(=O)OCC)C(=O)OCC (stereo unspecified)
- growth [2]: 102%
- growth [3]: 77.8%
- growth [10]: 96.2%
- growth [4]: 102%
- growth [5]: 97.9%
- growth [6]: 108%
- growth [7]: 101%
- growth [8]: 92.1%
- growth [9]: 91.1%

Compound: Oc1ccccc1\C=N/N=C/C=C/c1ccccc1
- growth [2]: 92.3%
- growth [3]: 88.4%
- growth [10]: 93.9%
- growth [4]: 99.5%
- growth [5]: 89.7%
- growth [6]: 97.4%
- growth [7]: 93.2%
- growth [8]: 91.1%
- growth [9]: 111%

Compound: N#Cc1c(N)nc(Nc2nc3ccccc3[nH]2)nc1-c1ccc(Cl)cc1
- growth [2]: 95.4%
- growth [3]: 95.1%
- growth [10]: 107%
- growth [4]: 97.6%
- growth [5]: 94.8%
- growth [6]: 99.9%
- growth [7]: 113%
- growth [8]: 96.2%
- growth [9]: 115%

Compound: O=P(OCCCl)(OCCCl)C(O)c1ccccc1Cl (stereo unspecified)
- growth [2]: 101%
- growth [3]: 96.7%
- growth [10]: 107%
- growth [4]: 113%
- growth [5]: 103%
- growth [6]: 112%
- growth [7]: 106%
- growth [8]: 104%
- growth [9]: 113%

Compound: O=c1c2c(c3ccccc3n1-c1ccccc1)NC(=S)NC2c1ccccc1 (stereo unspecified)
- growth [2]: 132%
- growth [10]: 99%
- growth [4]: 107%
- growth [5]: -47.1% (active)
- growth [7]: 96%
- growth [8]: 97.9%
- growth [9]: 116%

Compound: c1ccc2[nH]c(-c3ccc(OCCCCCOc4ccc(-c5nc6ccccc6[nH]5)cc4)cc3)nc2c1
- growth [2]: -30.6% (active)
- growth [3]: -4.77% (active)
- growth [10]: 46%
- growth [4]: -2.78% (active)
- growth [5]: -70% (active)
- growth [6]: 37.7%
- growth [7]: 12.8%
- growth [8]: -77% (active)
- growth [9]: -71.6% (active)

Compound: Cc1cc2cn3c4ccc(O)cc4nc(N)c3c2cc1C
- growth [2]: -65.6% (active)
- growth [10]: 29.1%
- growth [4]: -5.52% (active)
- growth [5]: 25.4%
- growth [6]: -62.4% (active)
- growth [7]: 46.9%
- growth [8]: 27.4%
- growth [9]: -4.38% (active)

Compound: O=C1/C(=C\c2cn(-c3nc(N4CCOCC4)nc(N4CCOCC4)n3)c3ccccc23)c2ccccc2N1c1c(Cl)cccc1Cl
- growth [2]: 73.9%
- growth [3]: 0.936% (active)
- growth [10]: 69.6%
- growth [4]: 53.5%
- growth [5]: 24.3%
- growth [6]: 83%
- growth [7]: 46.6%
- growth [8]: 69.8%
- growth [9]: 77.2%

Compound: Cc1ncc(C(=O)Nc2ccc(CN3CCN(C)CC3)c(C(F)(F)F)c2)cc1C#Cc1c(N)ncc2ccc(F)cc12
- growth [2]: -87.4% (active)
- growth [3]: -3.33% (active)
- growth [10]: -99.6% (active)
- growth [4]: -88.3% (active)
- growth [5]: -83.6% (active)
- growth [6]: -70.2% (active)
- growth [7]: -28.7% (active)
- growth [8]: -74.2% (active)
- growth [9]: -85.8% (active)

Compound: C/C=C/C/C=C/[C@H](C)C[C@H](O)[C@@H]1C[C@@H]2O[C@H]2/C=C/[C@H](O)[C@@H](O)/C=C/C[C@H](C)CC(=O)O1
- growth [2]: 68.4%
- growth [3]: 90.9%
- growth [10]: 97.4%
- growth [4]: 87.4%
- growth [5]: 115%
- growth [6]: 72.9%
- growth [7]: 71.3%
- growth [8]: 88.3%
- growth [9]: 101%

Compound: O=C(/C=C1\C(=O)N(Cc2ccccc2)c2ccccc21)c1ccc(OCCN2CCCCC2)cc1
- growth [2]: -58% (active)
- growth [3]: 78.7%
- growth [10]: 88.1%
- growth [4]: 50.7%
- growth [5]: 56.9%
- growth [6]: 94.9%
- growth [7]: 69.5%
- growth [8]: -37.2% (active)
- growth [9]: 96.9%

Compound: CCOC(=O)C1C(=O)C(=O)N(C(C)C)C1C(=O)OCC (stereo unspecified)
- growth [2]: 98.2%
- growth [3]: 85.9%
- growth [10]: 97.3%
- growth [4]: 107%
- growth [5]: 97.8%
- growth [6]: 103%
- growth [8]: 102%
- growth [9]: 108%

Compound: Cn1c2ccccc2c2ccccc21
- growth [2]: 104%
- growth [3]: 85.5%
- growth [10]: 98.3%
- growth [4]: 96.5%
- growth [5]: 105%
- growth [6]: 105%
- growth [7]: 101%
- growth [8]: 95.8%
- growth [9]: 102%

Compound: CCCCCCCCCCCCCCCCCCOP(=O)(O)O
- growth [2]: 106%
- growth [3]: 97%
- growth [10]: 101%
- growth [4]: 101%
- growth [5]: 92.5%
- growth [6]: 99.2%
- growth [8]: 99.3%
- growth [9]: 111%

Compound: COC(=O)c1ccc2[nH]c(O)c(C(=Nc3ccc(N(C)C(=O)CN4CCN(C)CC4)cc3)c3ccc(OC)cc3)c2c1
- growth [2]: 20%
- growth [3]: 6.7% (active)
- growth [10]: 32.4%
- growth [4]: 19%
- growth [5]: 28.7%
- growth [6]: 28.5%
- growth [7]: 39.2%
- growth [8]: 16.1%
- growth [9]: 32.8%

Compound: Oc1ccc(Br)cc1/C=N/NC(=S)NC12CC3CC(CC(C3)C1)C2
- growth [2]: -16.7% (active)
- growth [3]: 53.3%
- growth [10]: 45.3%
- growth [4]: 5.5% (active)
- growth [5]: -19% (active)
- growth [6]: 28.6%
- growth [7]: 30.1%
- growth [8]: -76% (active)
- growth [9]: 51.2%
